# Test results published in PubChem BioAssay (NCATS).
# Results filed as inconclusive are left out. A number with no mark means an inactive call. The source made the active and inactive calls. Calls follow the shape of the dose curve; as a rule, active = well fitted curve in the direction sought with a large enough effect; inconclusive = small, poorly fitted or top-dose-only effect, or another doubt; inactive = no such curve, though single readings can be large; an effect the other way counts as inactive or inconclusive.
# Assay: qHTS assay to identify small molecule inhibitors of chordoma cells - UCH-2 (AID 1259356)
# Details: UCH-2 chordoma viability, CellTiter-Glo ATP luminescence, 48 h; series mostly up to 46.1 µM; activity change, negative = inhibition: at the top concentration
# % is scaled to controls: 0 for no effect and ±100 for the full control effect.
row,Structure (SMILES),"activity change, negative = inhibition"
1,O=C1CCCCC1CN1CCCCC1 (centres undefined),4.07%
2,CCC(C)(S(=O)(=O)CC)S(=O)(=O)CC,-6.43%
3,[2H]C([2H])([2H])[C@H](N)Cc1ccccc1,8.29%
4,CC(C)CCON=O,1.61%
5,C[C@@H](Cc1ccccc1)N(C)C,6.66%
6,Clc1ccccc1Cl,1.48%

# Assay: P-glycoprotein substrates identified in KB-8-5-11 adenocarcinoma cell line, qHTS therapeutic library screen (AID 1346987); also: nearly all actives have a fitted effect of over 65% in size; also: potency is read from the fitted curve at half-maximal effect
# Details: KB-8-5-11 (P-gp overexpressing) viability, CellTiter-Glo, 72 h; series mostly up to 44.5 µM; activity change, negative = cytotoxicity: at the top concentration
# How it was run: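 KB-8-5-11, a colchicine-selected P-gp-overexpressing KB-3-1 subline, was grown without colchicine for the assay. Cells were seeded at 500 cells/well, dosed in concentration-response and incubated 72 h at 37 degree C, 5% CO2. Viability was read by CellTiter-Glo luminescence.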
Structure (SMILES),"activity change, negative = cytotoxicity",Potency
O=C(OCCN1CCCCC1)C(O)(c1ccccc1)c1ccccc1,8.6%,–
COc1ccc(OC)c([C@@H](O)[C@H](C)N)c1,5.55%,–
CC(=O)OO,-9.37%,–
CCCCC[C@@H](O)C1C(=O)OC(C)[C@H](O)/C=C/C=C/C=C/C=C/C=C(\C)C(O)C(O)C(O)C[C@H](O)C[C@H](O)C[C@H](O)C[C@H](O)C[C@@H]1O (some centres undefined),–,inactive
C[C@H]1CC[C@]2(NC1)O[C@H]1C[C@H]3[C@@H]4CC[C@H]5C[C@@H](O)CC[C@]5(C)[C@H]4CC[C@]3(C)[C@H]1[C@@H]2C,-1.36%,–
CCC/C=C/C=C/C(=O)O[C@H]1/C(=C/C(=O)OC)C[C@H]2C[C@H]([C@@H](C)O)OC(=O)C[C@H](O)C[C@@H]3C[C@H](OC(C)=O)C(C)(C)[C@](O)(C[C@@H]4C/C(=C/C(=O)OC)C[C@H](/C=C/C(C)(C)[C@]1(O)O2)O4)O3,-3.26%,–
O=c1ccc2cc(O[C@@H]3O[C@H](CO)[C@@H](O)[C@H](O)[C@H]3O)c(O)cc2o1,-2.11% [at 17.3 µM],–
ClC(Cl)(Cl)Cl,-0.758%,–
Oc1cc(Cl)c(Cl)cc1Cl,6.7%,–
S=C(S)N1CCNCC1,-0.146%,–
CCC1(c2ccccc2)C(=O)NC(=O)N(C(=O)c2ccccc2)C1=O (centres undefined),-14.3%,–
OC[C@@H](O)[C@H]1O[C@@H]2O[C@@H](C(Cl)(Cl)Cl)O[C@@H]2[C@H]1O,-16%,–
CCCC(C)(COC(N)=O)COC(=O)NC1CC1 (centres undefined),-7.22%,–
O=C(C[C@@H]1NCCC[C@H]1O)Cn1cnc2cc(Br)c(Cl)cc2c1=O,5.56%,–
CC(=O)O[C@H]1CC[C@H]2[C@@H]3CCC4=CC(=O)CCC4=C3C=C[C@]12C,–,7.31 µM (active)
CCCCCCCCCC(=O)O[C@H]1CC[C@H]2[C@@H]3CCC4=CC(=O)CC[C@]4(C)[C@H]3CC[C@]12C,–,16.4 µM (active)
CCON=O,-21.4%,–
C[C@]12CC[C@H](OS(=O)(=O)O)CC1=CC[C@@H]1[C@@H]2CC[C@]2(C)C(=O)CC[C@@H]12,1.17%,–
Oc1cccc[c]1[Hg][Cl],–,5.17 µM (active)

Structure (SMILES),"activity change, negative = cytotoxicity",Potency
C[C@]12CC[C@H]3[C@@H](CCC4=C(Cl)C(=O)CC[C@@]43C)[C@@H]1CC[C@@H]2O,–,13 µM (active)
CCOC(=O)c1ccccc1C(=O)OCC,3.47%,–
O=C(O)C(Cl)(Cl)Cl,2.1%,–
C=CCN=C=S,-3.73%,–
O=S(=O)(O)c1cc(O)ccc1O,-1.39% [at 17.3 µM],–
CNC(=O)OCC[N+](C)(C)C,-10.8%,–
O=C(CCl)c1ccc(Oc2ccc(C(=O)CCl)cc2)cc1,4.27%,–
CC(=O)O[C@H]1C[C@H](O[C@H]2[C@@H](O)C[C@H](O[C@H]3[C@@H](O)C[C@H](O[C@H]4CC[C@@]5(C)[C@H](CC[C@@H]6[C@@H]5C[C@@H](O)[C@]5(C)[C@@H](C7=CC(=O)OC7)CC[C@]65O)C4)O[C@@H]3C)O[C@@H]2C)O[C@H](C)[C@H]1O[C@@H]1O[C@H](CO)[C@@H](O)[C@H](O)[C@H]1O,–,0.206 µM (active)
CC(=O)Oc1ccc2c3c1O[C@H]1[C@@H](OC(C)=O)C=C[C@H]4[C@@H](C2)N(C)CC[C@@]341,–,inactive
CC1(C)[C@H](C=C(Cl)Cl)[C@H]1C(=O)OCc1c(F)c(F)cc(F)c1F,-1.18%,–
CNC1(c2ccccc2Cl)CCCCC1=O (centres undefined),–,inactive
ClC=C(Cl)Cl,-2.4%,–
CC(C)CCC(=O)O[C@H]1CC[C@H]2[C@@H]3CCC4=CC(=O)CC[C@]4(C)[C@H]3CC[C@]12C,–,7.31 µM (active)
O=C1CCCCC1CN1CCCCC1 (centres undefined),3.65%,–
CCC(C)(S(=O)(=O)CC)S(=O)(=O)CC,-11.5%,–
[2H]C([2H])([2H])[C@H](N)Cc1ccccc1,13.1%,–
CC(C)CCON=O,-8.86%,–
C[C@@H](Cc1ccccc1)N(C)C,-4.37%,–
Clc1ccccc1Cl,-4.71%,–
